Measurements reported in PubChem BioAssay AID624336 (National Center for Advancing Translational Sciences (NCATS), 2012).
Results filed as inconclusive are left out. A number with no mark means an inactive call. Activity calls are given as the source filed them. Calls follow the shape of the dose curve; as a rule, active = well fitted curve in the direction sought with a large enough effect; inconclusive = small, poorly fitted or top-dose-only effect; inactive = flat fitted curve, though single readings scatter.

Assay: Quantitative high throughput screen for delayed death inhibitors of the malarial parasite plastid: Hit Validation with Dd2 at 48 hr using Flow Cytometry
Conditions: P. falciparum Dd2 growth, flow cytometry SYBR/MitoTracker; relative growth, lower = inhibition: at 50 µM (top of the series)
Excerpt: The goal of this screen is to discover new antimalarial compounds that act by inhibiting the development of the apicoplast organelle in the malarial parasite Plasmodium falciparum. Some antibiotics, such as azithromycin and tetracycline, are known to interfere with the apicoplast translational machinery, and have a potent antimalarial effect. […] We developed a cell-based quantitative high throughput screen that leverages this "delayed death" phenotype to enrich for compounds that target the apicoplast. To detect small molecules that cause the delayed death phenotype, erythrocytes infected with firefly luciferase-expressing parasites were incubated with compounds for either one or two generations, corresponding to 48 and 96 hours, respectively. Growth inhibition was detected by a decrease in luciferase activity. Compounds that inhibited parasite growth in the second generation at least five-fold more potently than in the first generation were defined as delayed death inducing. These compounds were selected for confirmatory screening using a flow cytometry based assay. This hit validation assay used the Dd2 cell line and measured at 48 hours. NIH Molecular Libraries Probe Production Network [MLPCN] NIH Chemical Genomics Center [NCGC] MLPCN Grant: R21 NS059500 Assay Provider: David Fidock and Eric Ekland, Columbia University
Test compounds were diluted in 20 microliters of complete media (RPMI 1640 with 0.5% w/v Albumax (GIBCO), 24 mM sodium bicarbonate (Sigma) and 10 ug/mL gentamycin (Gibco)) in clear 384-well plates (Greiner). All liquid handling was conducted using a Bio Tek Precision 2000 pipetting system. Twenty microliters of infected erythrocytes, 0.2% parasitemia (for 48 hour time points) or 0.1% parasitemia (for 96 hour time points) were added to the compound dilutions (1% hematocrit, final concentration; 40 microliters, total culture volume). The assay plates were incubated for 48 hours, or 96 hours, at 37 masculine C in a humidified chamber (Billups- Rothenberg, Del Mar, CA, USA), gassed with 5%CO2/5%O2/ 90%N2. After one generation (48 hours), 5 microliters of culture were harvested and transferred to a second 384 well plate for fluorescent staining. Samples were stained with 30 microliters of 2 x SYBR Green I (Invitrogen) and 150nM MitoTracker Deep Red (Invitrogen) diluted in 0.9% NaCl, 0.2% dextrose (Baxter) supplemented with 2.5% Fetal Calf Serum (Gibco) (saline/FCS). Mature erythrocytes lack nuclei and mitochondria, therefore only parasitized erythrocytes retain the SYBR Green I and MitoTracker Deep Red. After 30 minutes at 37 masculine C, the stained cells were diluted in an additional 60 microliters of saline/FCS. The samples were harvested directly from the 384 well plate using a Hypercyt High Capacity Flow Platform (Intellicyt) paired with a C6 Flow Cytometer (Accuri). The flow cytometry files were analyzed using FlowJo software (FlowJo).

Compound	relative growth, lower = inhibition	Potency
CN(C)S(=O)(=O)c1cc(NC(=O)C2=COCCO2)ccc1Cl	1.39 (active)	
CCOc1ccc(NC(=O)C[n+]2ccc(N(C)C)cc2)cc1		2.57 µM (active)
O=C(CSc1ccc(-c2cccnc2)nn1)Nc1ccccc1C(F)(F)F		8.74 µM (active)
CN(C)c1ccc(CN(C(=O)c2ccccc2Br)C2CCS(=O)(=O)C2)cc1 (stereo unspecified)		9.14 µM (active)
Cc1ccc(S(=O)(=O)Nc2ccc(C(=O)Nc3ccncc3)cc2)cc1	0.257 (active)	
CCC(=O)OC1C(N(C)C)CC(C)O[C@H]1O[C@H]1[C@H](C)[C@@H](O[C@H]2CC(OC)[C@@H](O)C(C)O2)[C@H](C)C(=O)O[C@@H](CC)[C@](C)(O)[C@@H](O)[C@H](C)C(=O)[C@@H](C)C[C@]1(C)O (stereo partly specified)		34.1 µM (active)
CCCCOc1ccc(N2C(N)=NC(N)=NC23CCCCC3)cc1		23 µM (active)
COc1ccc(NC(=S)N2CCC(Cc3ccccc3)CC2)cc1OC		10.8 µM (active)
c1csc(CNc2ncnc3nc[nH]c23)c1	1.61	
Cc1ccc(-n2c(-c3ccc(Cl)cc3)c[n+]3c2CCC3)cc1		2.64 µM (active)
O=C(CNC(=O)C1CCCCC1)OC(C(=O)c1ccccc1)c1ccccc1 (stereo unspecified)	1.59	
CCOc1ccc(S(=O)(=O)Nc2cc(S(=O)(=O)N(CC)CC)ccc2N2CCCC2)cc1	0.264 (active)	
N#Cc1cccc(NC(=O)Cn2c3[n+](c4ccc(C(F)(F)F)cc42)CCCCC3)c1		26.1 µM (active)
Cc1ccc(CN2CCC(n3nccc3NC(=O)c3ccccc3C)CC2)o1		2.38 µM (active)
COCCNC(=O)c1cccc(OC2CCN(Cc3cccc(SC)c3)CC2)c1	0.375	
Brc1cccc(OCCCCN2CCCCC2)c1		2.36 µM (active)

Compound	relative growth, lower = inhibition	Potency
COc1cccc(CN2CCN(c3nc4nonc4nc3N3CCCCC3)CC2=O)c1		14 µM (active)
CO[C@@H]1[C@@H](OC2OC(C)C(OC3CC(C)(O)C(OC(=O)CC(C)C)C(C)O3)C(N(C)C)C2O)[C@@H](CC=O)C[C@@H](C)C(=O)/C=C\C2O[C@H]2C[C@@H](C)OC(=O)C[C@H]1OC(C)=O (stereo partly specified)		1.04 µM (active)
COc1cc(C(C)=O)ccc1OCC(O)CN1CCN(c2cc(C)cc(C)c2)CC1 (stereo unspecified)	0.462	
CCCc1c(CC)c(=N)c2ccccc2n1C	0.187 (active)	
CCCc1cc(=O)oc2cc(OC(C)C(=O)NCc3ccccn3)c(Cl)cc12 (stereo unspecified)		20.8 µM (active)
CC1=Nc2cc(C(=O)N3CCCC3)ccc2Sc2ccc(C)cc21	0.214 (active)	
CCCCN(CCCNC(=O)C1CCN(C(=O)c2cc3sccc3n2C)CC1)Cc1ccccc1		3.62 µM (active)
O=C(Nc1ccccc1N1CCOCC1)c1cccc(S(=O)(=O)N2CCOCC2)c1		14.7 µM (active)
CCCCN(CCCNC(=O)c1ccc(CS(=O)(=O)c2ccc(OC)cc2)o1)Cc1ccccc1		6.24 µM (active)
Cc1sc2nc[nH]c(=O)c2c1-c1ccc(Cl)cc1		31.7 µM (active)
Cc1c(F)c(N2CCNC(C)C2)cc2c1c(=O)c(C(=O)O)cn2C1CC1 (stereo unspecified)		4.14 µM (active)
COc1ccccc1N1CCN(CCC(=O)Nc2ccc(F)cc2)CC1	0.587 (active)	
COc1ccc2c(ccc[n+]2CC(=O)c2ccccc2)c1		7 µM (active)
CCOC(=O)c1ccc2c(c1)n(CC)c(/C=C/N(C)c1ccccc1)[n+]2CC		2.08 µM (active)
Clc1ccc(-c2c[n+](Cc3ccc(Cl)cc3Cl)c3n2CCCCC3)cc1		5.44 µM (active)
